Assay results as given in PubChem BioAssay AID1211 (NMMLSC, 2008).
Activity calls are given as the source filed them. How the calls were made is not given here.

Biological target: Estrogen receptor (Homo sapiens) (UniProt P03372)
Test: ERalpha ligand binders by competition, primary screen, cell-based, Cos7 ERalpha-GFP, flow cytometry (AID 1211);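 further: 0% = DMSO vehicle wells and 100% = no E2-Alexa633 signal left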
Details: fluorescent ligand competition, stronger effect = higher value

Estrogen receptor (Homo sapiens), sequence (P03372 whole entry, looked up): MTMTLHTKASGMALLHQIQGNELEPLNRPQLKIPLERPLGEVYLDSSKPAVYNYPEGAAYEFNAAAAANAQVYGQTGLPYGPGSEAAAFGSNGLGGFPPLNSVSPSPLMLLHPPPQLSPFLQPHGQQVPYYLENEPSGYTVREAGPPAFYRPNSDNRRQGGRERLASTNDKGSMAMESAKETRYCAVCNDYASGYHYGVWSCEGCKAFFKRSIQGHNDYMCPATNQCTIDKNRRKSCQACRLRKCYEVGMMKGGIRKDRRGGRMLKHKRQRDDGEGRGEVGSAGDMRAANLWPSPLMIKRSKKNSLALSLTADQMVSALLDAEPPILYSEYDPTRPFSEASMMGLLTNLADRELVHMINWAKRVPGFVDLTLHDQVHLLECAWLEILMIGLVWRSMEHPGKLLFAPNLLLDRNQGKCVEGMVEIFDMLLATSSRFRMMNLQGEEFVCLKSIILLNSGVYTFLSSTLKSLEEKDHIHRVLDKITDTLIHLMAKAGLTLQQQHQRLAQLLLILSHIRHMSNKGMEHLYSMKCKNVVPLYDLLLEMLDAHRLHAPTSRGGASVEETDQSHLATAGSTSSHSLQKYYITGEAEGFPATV

Compound	inhibition of ligand binding (at 10 µM)	inhibition of ligand binding (binding inhibition, at 0.1 µM) [%]
COc1ccc(C2(CNCC(N)=O)CCCC2)cc1OC	10% (inactive)	
CC(C)COc1ccc2c(c1)c1c3n2CCNC3CCC1 (stereo unspecified)	22% (inactive)	
CC1Cc2ccccc2N1C(=O)CSc1nnc(-c2ccc(S(=O)(=O)N3CCCC3)cc2)o1 (stereo unspecified)	56% (inactive)	
Cc1nc2ccccc2n1-c1cc(C(C)(C)C)c(O)c(C(C)(C)C)c1	9% (inactive)	
CCN(c1ccccc1)S(=O)(=O)c1ccc2[nH]cc(C(=O)NCCOC)c(=O)c2c1	22% (inactive)	
COc1cc2c(c([N+](=O)[O-])c1)NC(c1ccc(Br)cc1)C1CC=CC21 (stereo unspecified)	0% (inactive)	
CCOC(=O)c1c(N)sc2c1CC(C)(C)NC2(C)C	8% (inactive)	
CC(C)C1Nc2ccc(S(N)(=O)=O)cc2C2C=CCC21 (stereo unspecified)	70% (active)	
CC1(C)CC(=O)C=C(NC2CC(C)(C)NC(C)(C)C2)C1	0% (inactive)	
CCOc1cc2c(cc1OCC)C(C(CC)CC)NCC2 (stereo unspecified)	0% (inactive)	
CC12CCCCC1(O)[N+](=O)C1=C(CCCC1)N2[O-] (stereo unspecified)	3% (inactive)	
Fc1ccc2c(c1)[C@H]1OCC[C@H]1[C@@H](c1ccco1)N2	34% (inactive)	
Cc1oc2ccc(OCC#N)cc2c1C(=O)OC(C)C	0% (inactive)	
CC(=O)c1ccc2c(c1)C1C=CCC1C(c1ccc(S(=O)(=O)N3CCOCC3)cc1)N2 (stereo unspecified)	0% (inactive)	
O=C(O)c1ccc2c(c1)C1C=CCC1C(c1cccc([N+](=O)[O-])c1)N2 (stereo unspecified)	72% (active)	
CCCCOc1cc(OCCCC)c2c3c(c(=O)oc2c1)CCCC3	19% (inactive)	
COc1cc(/C=N/N2CCN(C3c4ccccc4-c4ccccc43)CC2)cc(OC)c1O	0% (inactive)	
COc1cc([N+](=O)[O-])cc2c1NC(c1ccc(Cl)cc1)C1CC=CC21 (stereo unspecified)	46% (inactive)	
O=c1oc2cc(O)c(Cl)cc2c2c1CCCC2	0% (inactive)	
COc1ccc2[nH]c3c(c2c1)CCNC3C1CC=C(C)CC1 (stereo unspecified)	0% (inactive)	
Cc1nn(-c2ccccc2)c2sc(C#N)c(N)c12	17% (inactive)	
Cc1ccn2c(NCc3ccc4c(c3)OCO4)c(-c3ccc(O)cc3)nc2c1	32% (inactive)	
Cc1ccc(S(=O)(=O)Cc2ccc(C(=O)O)o2)cc1	34% (inactive)	

Compound	inhibition of ligand binding (at 10 µM)	inhibition of ligand binding (binding inhibition, at 0.1 µM) [%]
Cc1c(O)ccc2c3c(c(=O)oc12)CCCC3	0% (inactive)	
COc1ccc2c(c1)c1c3n2CCNC3CCC1 (stereo unspecified)	25% (inactive)	
CC(C)C1Nc2ccc(C(=O)O)cc2C2C=CCC21 (stereo unspecified)	36% (inactive)	
COc1cc([N+](=O)[O-])cc2c1NC(c1ccccc1)C1CC=CC21 (stereo unspecified)	0% (inactive)	
CCCCCCc1cc2c3c(c(=O)oc2cc1OCC(N)=O)CCC3	3% (inactive)	
CCOC(=O)N1CCc2[nH]c3ccc(C)cc3c2C1	6% (inactive)	
O=C(O)c1cc(Cl)c2c(c1)[C@@H]1C=CC[C@@H]1[C@H](c1ccc(S(=O)(=O)N3CCOCC3)cc1)N2	42% (inactive)	
Cc1c(Cc2ccccc2)c(=O)n2c([nH]c3ccccc32)c1C#N	5% (inactive)	
COc1ccc(-n2cc3c(c(C#N)c2=N)CC(C)(C)CC3=O)cc1	29% (inactive)	
CCNC(=O)N1c2ccc(OCC)cc2C(C)=CC1(C)C	10% (inactive)	
O=C(c1cccs1)N1N=C(c2ccccc2)CC1c1ccc(O)cc1 (stereo unspecified)	21% (inactive)	
Cc1noc(C)c1CSCC(=O)OCC(=O)Nc1sccc1C#N	2% (inactive)	
Nc1nc(N)c2sc3nc4c(cc3c2n1)CCC4	17% (inactive)	
CCOC(=O)C1=C(C)NC(=O)NC1c1ccco1 (stereo unspecified)	56% (inactive)	
O=C(COC(=O)C1CC2C=CC1C2)NCc1ccco1 (stereo unspecified)	16% (inactive)	
N#Cc1c2c(c(=O)n3c1[nH]c1ccccc13)CCCC2	23% (inactive)	
Cc1nn(-c2ccccc2)c2sc(C(=O)c3c(N)n(C)c(=O)n(C)c3=O)cc12	0% (inactive)	16
CCOc1ccc(NS(=O)(=O)c2ccc3c(c2)[C@H]2C=CC[C@H]2[C@@H](c2cccc([N+](=O)[O-])c2)N3)cc1	0% (inactive)	
CC(C)CN(Cc1c(O)ccc2c3c(c(=O)oc12)CCC3)CC(C)C	6% (inactive)	
O=C(N/N=C/c1cccc(Oc2ccc([N+](=O)[O-])cc2[N+](=O)[O-])c1)c1cncc(Br)c1	21% (inactive)	63
CCOc1cc2c(c([N+](=O)[O-])c1)NC(c1ccc(Cl)cc1)C1CC=CC21 (stereo unspecified)	0% (inactive)	
COc1ccc2[nH]c3nc(SCc4nnc(-c5ccc(C)cc5)o4)nnc3c2c1	64% (inactive)	3
Cc1cc(C)c2c(c1)[C@@H]1C=CC[C@@H]1[C@H](c1ccc(S(=O)(=O)N3CCOCC3)cc1)N2	66% (active)	

Compound	inhibition of ligand binding (at 10 µM)	inhibition of ligand binding (binding inhibition, at 0.1 µM) [%]
Cc1ccc(C)n1-c1sccc1C(=O)O	36% (inactive)	36
Cc1csc(C(C#N)C(=O)c2ccncc2)n1 (stereo unspecified)	33% (inactive)	
CC(=O)c1ccc2c(c1)C1C=CCC1C(c1cccc([N+](=O)[O-])c1)N2 (stereo unspecified)	68% (active)	
Cc1ccc(C)c(SCC(=O)OCC(=O)c2ccco2)c1	0% (inactive)	28
CCCCn1c(=O)[nH]c2nc3cc(N)ccc3nc2c1=O	4% (inactive)	1
Cc1nn(-c2ccccc2)c(C)c1NC(=O)Cc1cccs1	11% (inactive)	35
Cc1cc(C(=O)CSc2nnc(-c3ccccc3F)o2)c(C)n1Cc1cccs1	69% (active)	16
Oc1ccccc1-c1nnc(SCCN2CCOCC2)n1Cc1ccccc1	32% (inactive)	44
C/C=C/COC(=O)c1[nH]c2c(c1C)C(=O)CC(c1ccco1)C2 (stereo unspecified)	29% (inactive)	27
CCc1cc2c3c(c(=O)oc2cc1OCC(=O)OC)CCCC3	3% (inactive)	
CCOc1ccc(NS(=O)(=O)c2ccc3c(c2)[C@H]2C=CC[C@H]2[C@@H](c2ccc(C(=O)O)cc2)N3)cc1	66% (active)	
COc1ccc(Cl)cc1NC(=O)c1ocnc1C	21% (inactive)	3
COc1cccc(NS(=O)(=O)c2ccc3c(c2)C2C=CCC2C(c2ccc(C(=O)O)cc2)N3)c1 (stereo unspecified)	37% (inactive)	
CCOc1ccccc1N1CSC2=C(C#N)C(c3c(OC)ccc4ccccc34)CC(=O)N2C1 (stereo unspecified)	19% (inactive)	17
CSC(=O)CNC1(Cc2ccc(O)cc2)CCCCC1	11% (inactive)	
COc1cccc2sc(Nc3nnc(-c4ccc(F)cc4)o3)nc12	17% (inactive)	
CCC1(CC)NC(=O)N(CC(=O)Nc2sc3c(c2C(N)=O)CCC3)C1=O	38% (inactive)	
COc1ccc(C(N)CCc2ccc(C)o2)cc1 (stereo unspecified)	30% (inactive)	39
CCn1c(SCC(=O)N2CCOCC2)nc2oc3c(Cl)cc(Cl)cc3c(=O)c2c1=O	22% (inactive)	5
Cc1sc2ncnc(NCc3ccco3)c2c1C	0% (inactive)	
Cc1cc(C)c(C(=O)COc2cccnc2[N+](=O)[O-])cc1C	19% (inactive)	30
O=C(CSc1nnc(-c2ccc(O)cc2)n1Cc1ccccc1)NNC(=O)c1ccc(Br)cc1	48% (inactive)	
O=C(NC1CC1)c1ccc2c(c1)C1C3CCC(C3)C1C(c1ccccc1)N2 (stereo unspecified)	86% (active)	

Compound	inhibition of ligand binding (at 10 µM)	inhibition of ligand binding (binding inhibition, at 0.1 µM) [%]
CCCCCc1nnc(NC(=O)Cc2cccs2)s1	26% (inactive)	8
O=C(Nc1cc(C(F)(F)F)ccc1N1CCOCC1)C1Cc2ccccc2CN1C(=O)c1ccco1 (stereo unspecified)	56% (inactive)	
CCC1(C)NC(=O)N(CC(=O)Nc2sc3c(c2C(N)=O)CCC3)C1=O (stereo unspecified)	15% (inactive)	16
O=C(Cc1ccc(S(=O)(=O)N2CCOCC2)s1)Nc1nc2c(s1)CCCC2	46% (inactive)	32
CCCc1cc(=O)oc2c(C)c(OC3CCCCC3=O)ccc12 (stereo unspecified)	0% (inactive)	
O=S(=O)(c1cccc(-c2cn3cccnc3n2)c1)N1CCCCCC1	25% (inactive)	48
COc1cc([N+](=O)[O-])cc2c1NC(c1ccc(Br)cc1)C1CC=CC21 (stereo unspecified)	0% (inactive)	
CC(=O)NC12CC3CC(C1)CC(C(=O)OCC(=O)Nc1ncc(Cl)c(C)c1Cl)(C3)C2	21% (inactive)	
FC(F)(F)c1ccc2c(c1)C1C=CCC1C(c1ccncc1)N2 (stereo unspecified)	61% (inactive)	27
Cc1ccc2c(Cl)cc(Cl)c(OCC(=O)NCc3ccco3)c2n1	21% (inactive)	18
Cc1cc2n(c1)CCn1c(C)ccc1-2	26% (inactive)	53
COc1ccc(NC(=O)CSc2nc3ccccc3c3nc4ccccc4n23)cc1	23% (inactive)	31
Cc1cs/c(=N\N=C\c2ccc(O)cc2)n1Cc1ccco1	51% (inactive)	55
CCCCNS(=O)(=O)c1ccc(NC(=O)C(Sc2ccccc2)c2ccccc2)cc1 (stereo unspecified)	25% (inactive)	21
O=C(NNC(=O)c1ccc(SCC2CCCO2)c([N+](=O)[O-])c1)c1ccc(Cl)c([N+](=O)[O-])c1 (stereo unspecified)	35% (inactive)	45
CCn1nnc(NC(=O)CSc2ccc(Cl)cc2)n1	7% (inactive)	10
CN(CC(=O)NC(=O)NCc1ccco1)Cc1nc2ccccc2c(=O)[nH]1	17% (inactive)	64
CC1(C)N=C(N)N=C(N)N1c1ccc(C(=O)O)cc1	35% (inactive)	21
CC1(N2CCOCC2)CC2(O)C(=[N+]1[O-])CCc1nonc12 (stereo unspecified)	34% (inactive)	46
COc1cccc2c1NC(C(=O)O)C1CC=CC21 (stereo unspecified)	38% (inactive)	9
CC1=C(SCCC#N)S/C(=C2\SC(C)=C(SCCC#N)S2)S1	59% (inactive)	11
Cn1c(SCc2cc(=O)n3cc(Br)ccc3n2)nnc1C1COc2ccccc2O1 (stereo unspecified)	19% (inactive)	27
COC(=O)C1=C(O)/C(=C\c2ccc(CNC(=O)C(=O)Nc3ccc(C)c(C)c3)o2)N=C1C	32% (inactive)	31
